# From PubChem
# HEK293 tox: HEK 293 cell cytotoxicity. HEK 293 viability, ATP luminescence (CellTiter-Glo), 48-72 h. Potency, µM (top dose mostly 115 µM), for the others: top-dose activity change, negative = cytotoxicity, usual class: inhibitors. 94,000 tested, 6.6% active. AID 1345083; note: nearly all actives have a fitted effect of over 60% in size
#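 Read-out: CellTiter-Glo ATP luminescence. Cells: HEK 293, 250 cells/well. Exposure: 48 or 72 hr, 37 degree Celsius.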
# HEK293 viab: cell viability loss counter-screen; 150,000 tested, 0.12% active; AID 1671193; HEK-293-SNCA-luc viability, GF-AFC fluorescence, 24 h; Potency, µM (highest dose often 57.1 µM), for inactives: at the top dose activity change, negative = cytotoxicity, most hits filed as cytotoxic;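 note: 0% = DMSO-treated cells and -100% = medium-only wells without cells; nearly all actives have a fitted effect of over 30% in size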
#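 Cytotoxicity counterscreen: after 24 h compound treatment of genome-edited SNCA-luciferase HEK-293 cells, live-cell protease substrate GF-AFC read by fluorescence after 30 min; activity scaled between DMSO (0%) and medium-only (-100%), curves Hill-fitted.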
# NPR1 antag: human Npr1 receptor antagonism; P16066; HEK293 hNpr1 GloSensor cGMP, ANP-stimulated luminescence; Potency, µM (doses to about 46.3 µM), for inactives: top-dose activity change, negative = inhibition, actives largely listed as inhibitors; 76,000 tested, 1.6% active; AID 1347048; calls by dose curve; note: nearly all actives have a fitted effect of over 60% in size
# Target sequence (P16066 whole entry, looked up): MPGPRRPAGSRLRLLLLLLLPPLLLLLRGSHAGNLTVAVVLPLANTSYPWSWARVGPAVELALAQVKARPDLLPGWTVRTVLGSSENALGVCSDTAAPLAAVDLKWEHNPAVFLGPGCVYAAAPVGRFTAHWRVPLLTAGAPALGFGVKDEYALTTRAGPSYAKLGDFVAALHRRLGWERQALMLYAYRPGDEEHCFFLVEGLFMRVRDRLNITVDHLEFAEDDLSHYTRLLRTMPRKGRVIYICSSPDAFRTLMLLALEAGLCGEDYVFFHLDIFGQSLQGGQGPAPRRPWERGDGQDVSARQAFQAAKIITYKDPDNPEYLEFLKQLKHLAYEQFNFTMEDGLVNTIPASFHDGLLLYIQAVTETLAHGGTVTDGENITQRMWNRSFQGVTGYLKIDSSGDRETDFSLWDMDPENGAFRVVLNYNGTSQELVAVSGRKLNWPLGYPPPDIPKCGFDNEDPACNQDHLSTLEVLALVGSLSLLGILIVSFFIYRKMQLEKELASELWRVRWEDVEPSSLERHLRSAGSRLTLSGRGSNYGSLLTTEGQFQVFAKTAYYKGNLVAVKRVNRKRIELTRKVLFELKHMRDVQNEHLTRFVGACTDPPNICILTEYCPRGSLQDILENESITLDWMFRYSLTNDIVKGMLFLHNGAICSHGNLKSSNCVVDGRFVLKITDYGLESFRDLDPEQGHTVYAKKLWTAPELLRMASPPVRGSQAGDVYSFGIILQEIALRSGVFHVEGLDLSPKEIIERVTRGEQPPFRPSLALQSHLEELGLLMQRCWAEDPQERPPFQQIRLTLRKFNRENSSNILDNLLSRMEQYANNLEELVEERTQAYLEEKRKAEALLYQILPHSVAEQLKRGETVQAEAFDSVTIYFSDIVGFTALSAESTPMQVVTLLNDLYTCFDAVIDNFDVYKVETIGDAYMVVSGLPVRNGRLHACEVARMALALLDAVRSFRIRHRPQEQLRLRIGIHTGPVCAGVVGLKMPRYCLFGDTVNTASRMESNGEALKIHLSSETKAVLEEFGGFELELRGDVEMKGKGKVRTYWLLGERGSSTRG
#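 HEK293 cells stably expressing human Npr1 and cGMP GloSensor pGS-40F, loaded 2 h with 2% GloSensor reagent, given compound 30 min at room temperature. Luminescence read before and 20 min after 0.1 nM hNppA.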
# SNCA expr inh: SNCA gene expression inhibition; HEK-293 SNCA-luciferase knock-in, luminescence, 24 h; Potency, µM (highest dose often 57.2 µM), for the others: at the highest dose activity change, negative = inhibition, hits mostly inhibitors; 140,000 tested, 0.17% active; AID 1671194;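 note: plate controls were DMSO cells for no effect and cell-free wells for full effect; nearly all actives have a fitted effect of over 45% in size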
# Luciferase inh: Photinus pyralis luciferase inhibition; purified P. pyralis luciferase, luminescence, biochemical; P08659; Potency, µM (titrated, usually from 115 µM), actives largely listed as inhibitors; AID 1347043; 76,000 tested, 2.5% active; note: nearly all actives have a fitted effect of over 65% in size
#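 Inhibitors were tested against purified firefly luciferase in a biochemical, low-substrate format (both substrates at 10uM) and luminescence measured with a CCD imager.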
# 3T3 cytotox: cytotoxic compounds in NIH 3T3 cells | Potency, µM (series often up to 96.7 µM), without a hit: at the top dose activity change, negative = cytotoxicity, usual class: inhibitors | AID 1345082 | 94,000 tested, 4.3% active | NIH 3T3 viability, CellTiter-Glo ATP luminescence, 48-72 h; note: nearly all actives have a fitted effect of over 55% in size
#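 NIH 3T3 cells at 400 cells/well received 23 nL of compound by pintool and were incubated 48 or 72 h at 37 °C. Viability was read as ATP-coupled CellTiter-Glo luminescence.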
# The depositor's hits bear a star; i = inactive; ? = inconclusive; . = no result shown; ! = not confirmed by another sample; [ ] = remark or other dose. Most compounds without a hit are left out; they make up all but 7.4% or so of the library. Unless noted, calls come from the whole dose curve; as a rule, active = well fitted curve in the direction sought with a large enough effect; inconclusive = small, poorly fitted or top-dose-only effect, or another doubt; inactive = no such curve, though single readings can be large; an effect the other way counts as inactive or inconclusive. Unless noted, % is set by controls: 0 for no effect and ±100 for the full control effect; potency is the fitted concentration of half-maximal effect.
SMILES,HEK293 tox,HEK293 viab,NPR1 antag,SNCA expr inh,Luciferase inh,3T3 cytotox
Cc1ccc([S+](=O)([O-])NC2CCN(c3ccc4nnc(-c5ccccc5)n4n3)CC2)cc1,40µM*,.,.,.,.,?
Cc1ccc(Nc2ccnc(N3CCCC(C(=O)NCCc4ccccc4)C3)n2)cc1 (stereo unspecified),?,-9%[12.5 µM],.,-17%,.,28µM*
Cc1ccc(N2C(=S)N[C@H]3[C@@H](O)[C@H](O)C[C@@H](C(=O)N4CCCCC4)[C@H]32)cc1,i,-5%[87.6 µM],3%[70.6 µM],?,16µM*,i
COc1ccccc1CN1CCNc2cnc(-c3ccccc3)cc2C1,79µM*,-11%[87.6 µM],-15%[70.6 µM],-6%[87.6 µM],i,?
COc1cccc(CCC(=O)N2C[C@@H](CO)[C@H](NC(=O)c3ccccc3)C2)c1,i,-10%,.,8%,.,-15%
O=C(Cc1ccccn1)N1CCC(C(=O)N2CCCC2c2nc3ccncc3[nH]2)CC1 (stereo unspecified),-11%,-2%,.,-4%,.,-16%
O=C1NC(=NC2CCCCC2)C2(CCCN(Cc3ccccc3)C2)N1c1cc(F)cc(F)c1 (stereo unspecified),?,?,.,?,.,35µM*
COc1ccccc1-n1c(=O)c(C(=O)NCC(F)F)nc2cccnc21,i,13%,.,-5%,.,-13%
Cc1cc(-c2cc3c(nc2-c2ccccc2)nc(C(=O)NC2CCN(C)CC2)n3C)ccn1,?,-27%[87.6 µM],6%[70.6 µM],11%[87.6 µM],i,25µM*
Cc1cc(C)cc(C(=O)N2c3ccccc3CC2c2nc(C3CC3)no2)c1 (stereo unspecified),?,-10%,-20%,-16%,i,?
Cn1ncc2c(C(=O)NCc3cccs3)cc(-c3cccnc3)nc21,?,-21%[87.6 µM],.,-2%[87.6 µM],.,?
CC(C)C[C@H](CO)NC(=O)C[C@@H]1c2nc(NC(=O)CC(C)(C)C)sc2C[C@@H]2[C@](C)(CO)[C@H](O)CC[C@]21C,1%,2%,0%,-3%,i,-1%
COc1ccc(-c2cc(N3CCCN(C(=O)C4(c5ccc(OC)cc5)CC4)CC3)n[nH]2)cc1,45µM*,-20%,?,-37%,i,?
CCOc1ccc(CN2CC(Oc3ccccc3C(=O)NCc3ccccc3)C2)cc1,20µM*,-12%,.,8%,.,?
O=C(NCCN1CCCC1)c1cnc2c(c1)N(C(=O)Cc1cccc(C(F)(F)F)c1)CCC2,-6%,4%,6%,11%,i,?
COc1cccc(C(=O)N2CCC(n3cc(-c4nc(-c5ccccc5)no4)nn3)C2)c1 (stereo unspecified),?,?,11µM*,?,?,?
C=CCn1cc2c3c(cccc31)[C@H](CC(C)C)N[C@H](C(=O)N1CCN(C)CC1)C2,79µM*,-10%[87.6 µM],-5%[70.6 µM],-18%[87.6 µM],i,63µM*
COc1cccc(-c2ccc(CN3CCCC(NC(=O)c4cccnc4)C3)cc2)c1 (stereo unspecified),28µM*,.,.,.,.,?
CC(C)(C)C(=O)N1CCCC(C(=O)N2CCC(c3nc4ncccc4[nH]3)CC2)C1 (stereo unspecified),-7%,4%,.,10%,.,-19%
CCN1c2cc(C(=O)Nc3ccc(Cl)c(C)c3)ccc2C(=O)N2CCCCC21 (stereo unspecified),16µM*,?,4%,-29%,i,?
CCN1C[C@H]2COc3ccccc3[C@H]2N(C(=O)COc2ccccc2)CCC1=O,-9%,.,.,.,.,?
Cc1ccc(-c2ccccc2CN2CCN(C(=O)c3ccc(Cl)nc3)CC2)cc1Cl,?,-6%[12.5 µM],.,3%,.,35µM*
O=C(c1ccccc1)N1CCC(c2nn(-c3ccccn3)c(=O)[nH]2)CC1,i,-1%,.,-11%,.,-5%
COc1cccc(Nc2cnc3ccc(-c4cccc(CO)c4)nn23)c1,?,4%[87.6 µM],-17%[70.6 µM],27%[87.6 µM],i,?
COc1ccc(Cn2c(C3CCN(C(=O)c4cccc(C)c4)CC3)n[nH]c2=O)cc1,-6%,6%,-5%,2%,i,-28%
SMILES,HEK293 tox,HEK293 viab,NPR1 antag,SNCA expr inh,Luciferase inh,3T3 cytotox
COc1ccc(-c2cc(-c3cccnc3)cn3cncc23)cc1,?,-18%[87.6 µM],-18%[70.6 µM],-6%[87.6 µM],i,40µM*
CC(C)NC(=O)c1nc2cccnc2n(C2CCCC2)c1=O,?,-3%[87.6 µM],.,-6%[87.6 µM],.,?
O=c1ncn(CC2CC2)c2ccc(-c3ccc4c(c3)OCO4)nc12,3%[172 µM],3%[87.6 µM],2%[70.6 µM],106%[87.6 µM],45µM*,?
COc1cccc(Nc2ncc3c(n2)C(C)(C(=O)NCCc2ccccn2)CC3)c1 (stereo unspecified),100µM*,-26%[87.6 µM],-2%[70.6 µM],-5%[87.6 µM],i,?
CC(NC(=O)c1cc(-c2ccncc2)cn1C)c1ccc(F)cc1 (stereo unspecified),79µM*,-20%,-10%,?,i,-24%
CC(=O)N1Cc2ccccc2CC2(CCCN(C)C2)C1 (stereo unspecified),-6%[172 µM],2%[87.6 µM],.,8%[87.6 µM],.,i
COCc1nc(-c2ccc(OC3CCN(C(=O)Cc4c[nH]c5ccccc45)C3)cc2)no1 (stereo unspecified),35µM*,-8%,?,6%,i,?
Cc1csc(Nc2ccc3c(n2)CN(C)C(=O)CO3)n1,18µM*,?,1%[70.6 µM],?,i,32µM*
COc1ccccc1C(=O)N1CCCC(C(=O)N2CCCC(c3nc4ncccc4[nH]3)C2)C1 (stereo unspecified),0%,0%,.,10%,.,-12%
COc1ccc(N(Cc2ccccc2)C(=O)c2nc(S(C)(=O)=O)ncc2Cl)cc1,.,6.3µM*,.,?,.,.
Cc1cc(C)cc(Nc2nc3cc(Cl)c(Cl)cc3nc2-n2nc(C)cc2C)c1,.,9%,.,12%,.,.
CCCCCNC(=O)c1ccc(-c2ccc(OC)nn2)cc1,-19%[172 µM],.,.,.,.,-21%[138 µM]
CN(C)c1cccc(-c2cc(-c3cn[nH]c3)c3cncn3c2)c1,?,-5%[87.6 µM],-12%[70.6 µM],-20%[87.6 µM],?,14µM*
Cc1cc(C)cc(-c2ccc(CN3CCCC3C(=O)NCc3ccc(F)cc3)cc2)c1 (stereo unspecified),?,-11%,.,-16%,.,?
c1cncc(-c2cc(-c3cccc(N4CCOCC4)c3)cn3cncc23)c1,?,-16%[87.6 µM],-10%[70.6 µM],-16%[87.6 µM],i,?
COc1ccc(-c2cccc(C(=O)N3CCC(C#N)CC3)c2)nn1,?,.,.,.,.,-8%
O=C(NCc1ccc(F)cc1)N1CCc2nnc(C3CC3)n2CC1,-22%,-7%,.,25%,.,?
COC[C@@H]1[C@H](C(=O)NCc2ccccc2C)CCC(=O)N1C,i,23%,.,-12%,.,-6%
O=C(Nc1ccccc1F)N1CCC(Oc2ccccc2-c2nc(C3CC3)no2)C1 (stereo unspecified),?,-21%,.,7%,.,?
COc1cccc(Nc2cnc3ccc(-c4ccc(F)cc4)nn23)c1,100µM*,-2%[87.6 µM],-15%[70.6 µM],16%[87.6 µM],i,?
